Data on 67 compounds can be found in PubChem BioAssay AID2289 (National Center for Advancing Translational Sciences (NCATS), 2010).

Each structure is given as a SMILES string. The campaign covered roughly 340,000 compounds. About 3,300 (0.97%) were called active. Not shown: some 9% with an inconclusive outcome. Calls come from the whole dose curve; as a rule, active = well fitted inhibition curve with a large enough effect; inconclusive = small, poorly fitted or top-dose-only effect, or effect the other way; inactive = flat fitted curve, though single readings scatter. Some of the results follow.
Potency is the fitted concentration of half-maximal effect.

The assay in a line: qHTS Assay for Modulators of miRNAs and/or Inhibitors of miR-21. Note: nearly all actives have a fitted effect of over 55% in size. To be noted: HeLa miR-21-FLuc reporter, luciferase luminescence, 48 h; actives lower the signal. The gist of the method: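 HeLa miR-21-FLuc reporter line, endogenous miR-21; 2000 cells/well in DMEM/10% FBS; compound titration up to ~40uM final, 48 h, 37 degree Celsius; luciferase detection reagent, 15 min lysis, CCD luminescence.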
(In general: qHTS replaces the single test concentration by a dilution series.)
As for `Cc1ccc2nc(-c3ccc(SCC(=O)Nc4nc(C)cs4)nc3)[nH]c2c1`, the Potency was 1.47 µM (active).
As to `CN(C)c1ccc(/C=C(/C#N)C(=O)NCc2ccccc2)o1`, the Potency is 14.7 µM (active).
Turning to `CCC(=O)N1CCc2nc(-c3ccccc3)sc2C1`, the Potency is 14.7 µM (active).
The result for `O=c1[nH]c2ccccc2nc1/C=C/c1ccccc1` reads 2.33 µM (active); that for `Cc1nc2c(-c3ccccc3)c(C)nn2c(N)c1-c1ccccc1`, 1.85 µM (active); that for `Brc1ccccc1/C=N/Nc1ccc2ccccc2n1`, 1.17 µM (active).
Regarding `COc1ccc2cnn(-c3ccc(C)cc3)c(=O)c2c1OC`, the Potency is 6.56 µM (active).
Take `CN(C)/N=C/c1ccc(OS(=O)(=O)c2ccccc2)cc1`: the Potency is 3.29 µM (active).
With `CCOC(=O)N/N=C\C=C\c1ccc2c(c1)OCO2`, the Potency is 7.36 µM (active).
As for `Cn1c(C2=C(O)CN(Cc3ccccc3)C2=N)nc2ccccc21`, the Potency is 14.7 µM (active).
The result for `O=C(CCC1CCCN(C(=O)Cc2cccc(F)c2)C1)N1CCN(c2ccccn2)CC1` (configuration not stated) reads 16.5 µM (active); that for `O=C(Nc1ccccc1F)C(=O)Nc1cccc2ccccc12`, 3.29 µM (active).
For `O=C(Nc1ccccc1F)N1CCc2ccccc2C1`, the Potency is 4.65 µM (active).
For `COc1ccc(-n2cc(-c3ccccc3)nc2SC)cc1`, the Potency is 8.26 µM (active).
The result for `CNC(=O)c1ccc(NC(=O)/C=C/c2cccc(F)c2)cc1` reads 10.4 µM (active).
The result for `S=c1[nH]nc(-c2ccc(Cl)cc2Cl)n1-c1ccccc1` reads 5.21 µM (active).
The result for `Cc1ccccc1C(=O)OCc1cc(=O)n2nc(C(C)C)sc2n1` reads 2.33 µM (active); that for `COC(=O)c1ccc(Cn2nnc3sc4c(c3c2=O)CCCC4)cc1`, 6.56 µM (active).
For the compound `CCOc1ccc(-c2cn(-c3ccc(OC)cc3)c(SC)n2)cc1`, the Potency was 2.93 µM (active).
The result for `c1ccc2c(COn3nnc4ccccc43)cccc2c1` reads 2.61 µM (active); that for `Cc1ccc(NC(=S)NNC(=O)c2nn(C)c(C)c2Cl)cc1`, 5.85 µM (active); that for `CCn1c(NCc2ccc3c(c2)OCO3)nc2ccccc21`, 16.5 µM (active).
With `Cc1ccc(/C=N/NC(=O)c2cccs2)cc1[N+](=O)[O-]`, the Potency is 4.14 µM (active).
Regarding `CNc1oc(/C=C/c2ccccc2)nc1C#N`, the Potency is 3.29 µM (active).
The result for `C/C(CCc1ccc2c(c1)OCO2)=N\NC(=O)c1ccccc1` reads 13.1 µM (active); that for `Cc1noc(NS(=O)(=O)c2ccc(N/C=C/C(=O)c3ccc4c(c3)OCO4)cc2)c1C`, 9.27 µM (active); that for `O=C(CNC(=O)c1ccccc1F)c1ccc(Br)cc1`, 1.47 µM (active).
The result for `O=C(NC1CCCCC1)c1cc(-c2ccccc2O)on1` reads 7.36 µM (active).
The result for `COc1cc(/C=N/Nc2ccccc2C(F)(F)F)ccc1O` reads 16.5 µM (active); that for `C(=C\c1nc(-c2ccccc2)no1)/c1ccccc1`, 1.04 µM (active); that for `Clc1c(CSc2nc3ccccc3o2)nc2sccn12`, 1.12 µM (active).
As for `Cc1ccc(-c2cc(=O)c3cc(Cl)ccc3[nH]2)cc1`, the Potency was 0.369 µM (active).
The result for `COc1cccc(C(=O)Nc2cc3c(cc2Br)OCCCO3)c1` reads 2.07 µM (active); that for `CCc1c(C)c2ccc(O)c(CN3CCN(c4ccccc4)CC3)c2oc1=O`, 6.56 µM (active); that for `O=C(O)c1ccc(N/N=C/C(Br)=C/c2ccccc2)cc1`, 1.17 µM (active).
The result for `O=C(c1ccc(F)cc1)c1ccc(N2CCCCC2)cc1` reads 4.65 µM (active); that for `CCOc1ccc(NC(=O)c2ccccc2SC)cc1`, 7.36 µM (active); that for `Oc1c(/C=N/Nc2cccc3cccnc23)ccc2ccccc12`, 7.36 µM (active).
The result for `Clc1cccc(CSc2ncn(-c3ccccc3)n2)c1` reads 16.5 µM (active); that for `CC(=O)N1CCC(=NNC(=O)c2cccs2)CC1`, 3.69 µM (active); that for `Clc1ccc(COn2nnc3ccccc32)c(Cl)c1`, 2.61 µM (active).
As to `CCn1c(O)c(/C=C2\C=Nc3ccccc32)sc1=Nc1ccccc1`, the Potency is 7.36 µM (active).
The result for `CCN1CCN(c2ccc(NC(=O)c3ccco3)cc2Cl)CC1` reads 8.26 µM (active); that for `CC1CCCC(C)N1C(=O)c1cc(-c2cccs2)on1` (configuration not stated), 16.5 µM (active); that for `COc1ccccc1CN=C1Nc2ccccc2CS1`, 5.85 µM (active).
For the compound `CNC(=O)c1sc2nc(-c3ccc(OC)cc3)cn2c1C`, the Potency is 0.736 µM (active).
As for `Cc1c(C(=O)NC2CCCCC2)oc2ccc(F)cc12`, the Potency is 13.1 µM (active).
The result for `COc1cccc(NC(=O)C(=O)NCCc2ccc(F)cc2)c1` reads 11.7 µM (active).
Take `Cc1ccc(/C=N/Nc2ccc(Cl)c(C(=O)O)c2)s1`: the Potency is 0.165 µM (active).
With `Cc1ccc(SC[C@H](c2ccccc2)N2CCN(C)CCC2=O)cc1`, the Potency was 9.27 µM (active).
The result for `Clc1ccccc1SCc1nc2ccccc2[nH]1` reads 7.36 µM (active).
The result for `Cc1ccc(NC(=O)C2CCCN(c3ncccn3)C2)cc1C` (configuration not stated) reads 14.7 µM (active); that for `COc1ccc(OCC(=O)Nc2ccc(-c3nc4cc(Cl)ccc4o3)cc2)cc1`, 2.93 µM (active).
For `CCN(CC)CCCNC(=S)Nc1ccc(Br)cc1`, the Potency was 2.93 µM (active).
The result for `CCN(CC)N=Nc1[nH]nc2nc(C)cc(C)c12` reads 16.5 µM (active); that for `O=C(O)c1ccc(-c2nc(-c3ccccc3)cs2)cc1`, 2.61 µM (active); that for `COc1cccc(/C=N/NC(=O)NC2CCCCC2)c1O`, 4.14 µM (active).
On to `Cc1c(-c2nnc(SCC(=O)Nc3ccccc3F)o2)nnn1-c1ccc(F)cc1`, for which the Potency was 2.93 µM (active).
Regarding `CSc1c(C#N)c(N)c(C#N)c2c1COC(C)(C)C2`, the Potency is 18.5 µM (active).
The result for `CN1CCc2c(sc(NC(=O)C3COc4ccccc4O3)c2C(N)=O)C1` (configuration not stated) reads 9.27 µM (active).
The result for `CCC(=O)Nc1cc(C(=O)OCC(=O)c2ccccc2Cl)ccc1C` reads 10.4 µM (active); that for `O=C(Nc1ccc(N=Nc2ccccc2)cc1)c1ccccc1Cl`, 1.04 µM (active); that for `Cc1cc(C)n2cc(CSc3nc4ccccc4s3)nc2n1`, 4.65 µM (active).
In the case of `Nc1c(C(=O)Nc2ccccc2Br)sc2nc(-c3cccs3)ccc12`, the Potency is 7.36 µM (active).
The result for `COc1ccc(NC(=O)c2ccc(C)cc2)c(OC)c1` reads 5.85 µM (active); that for `COc1ccc2c(c1)O[C@H](c1ccc3c(c1)OCO3)[C@@H](O)C2=O`, 11.7 µM (active); that for `COC(=O)c1sccc1N/N=C/c1cccc(Oc2ccccc2)c1`, 1.85 µM (active).
